The list is not random: actives were taken first. Their share in the collection is about 19%.
SW480 rereplic = inducers of DNA re-replication in SW480 colon cancer cells; AID 624297; Potency, µM (series often up to 46.1 µM), for the others: at the top dose re-replication activation, hits mostly activators; actives 1.8% (n = 340,000); SW480 DNA re-replication, Hoechst DNA content imaging, 48 h; further: potency means the concentration at half of the fitted maximal effect; % of control where 0% means no effect; nearly all actives have a fitted effect of over 55% in size
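250 cells/well; 23 nL cpd via pin tool; 48 hr, 37 C, 5% CO2; Hoechst 40 min; imager read of total nuclear intensity, ex 405/em 500-530 nm.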
IL1B secr inh = inhibitors of inflammasome signaling (IL-1 beta secretion); actives 4.7% (n = 360,000); THP-1 LPS/ATP IL-1B secretion, AlphaLISA, 16 h; active compounds read low; activity change, % at 57.5 µM; in the data active means activity change below about -50%; inconclusive means mostly about -30% to -49%; further: on the % scale 0 is the no-effect control and ±100 the full control effect
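Secreted IL-1B measured by AlphaLISA bead assay after 16 h compound exposure of THP-1 cells; compounds (final up to 57.5 uM) added 1 h before LPS (250 ng/mL) and ATP (1.25 mM) stimulation; lower signal means less secretion.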
TDP1 cell noCPT = qHTS for Inhibitors of human tyrosyl-DNA phosphodiesterase 1 (TDP1): qHTS in cells in absence of CPT; AID 686978, 2013; actives 15% (n = 420,000); DT40 Tdp1-/- hTDP1 cells, no CPT, ATP luminescence, 48 h; Potency, µM (highest dose often 46.2 µM), for the others: top-dose activity change, negative = growth inhibition, actives largely listed as inhibitors; further: potency means the concentration at half of the fitted maximal effect; on the % scale 0 is the no-effect control and ±100 the full control effect; nearly all actives have a fitted effect of over 55% in size
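DT40 Tdp1-/-;hTDP1 cells, no CPT (DMSO vehicle only), 400 cells/well; compounds pin-transferred; ≥48 hr, 37 °C; CellTiter-Glo 30 min RT dark, luminescence read.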
MCF10A rereplic = inducers of DNA re-replication in MCF 10A breast cells | MCF 10A DNA re-replication, Hoechst nuclear intensity, 48 h | Potency, µM (highest dose often 46.1 µM), without a hit: at the highest dose activity, positive = re-replication, actives largely listed as activators | actives 2.9% (n = 350,000) | AID 624296; further: potency means the concentration at half of the fitted maximal effect; % of control where 0% means no effect; nearly all actives have a fitted effect of over 50% in size
Chronic BCR inh = chronic active BCR signaling inhibition. ABC-DLBCL IkBa-CBG/CBR reporter, luminescence ratio, 4 h. Potency, µM (highest dose often 46.1 µM), inactives show top-dose activity change, negative = inhibition, hits mostly inhibitors. actives 0.05% (n = 340,000). AID 493014; active means well fitted inhibition curve with a large enough effect in the signal ratio, with a control signal flat, not every such curve was filed as active; inconclusive means small, poorly fitted or top-dose-only effect, or effect the other way, or a change in a side signal; the % refers to the signal ratio;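 further: potency means the concentration at half of the fitted maximal effect; plate controls were basal doxycycline-induced cells for no effect and cells given 10 µM MG132 for full effect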
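Doxycycline induced both beetle luciferases in TMD8 lymphoma cells; IKK-driven degradation limits the IkappaBalpha-fused green signal, while red luminescence normalises for cell number and nonspecific effects. Compounds tested up to 46 uM, 4 hrs.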
TDP1 cell CPT = growth inhibition of DT40 Tdp1-/-;hTDP1 cells with camptothecin (screen for TDP1 inhibitors); chicken DT40 Tdp1-/-;hTDP1 cells + 20 nM CPT, ATP luminescence, 48 h; Potency, µM (titrated, usually from 46.2 µM), for inactives: top-dose activity change, negative = growth inhibition, actives largely listed as inhibitors; actives 12% (n = 420,000); AID 686979; further: potency means the concentration at half of the fitted maximal effect; on the % scale 0 is the no-effect control and ±100 the full control effect; nearly all actives have a fitted effect of over 55% in size
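Chicken DT40 Tdp1-/- cells complemented with human TDP1, 400 cells/well, exposed to compounds plus 20 nM camptothecin for at least 48 h at 37 C; viability read as ATP content by CellTiter-Glo luminescence.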
* hit, by the source's call. Unless noted, the call rests on the fitted dose curve; in most records, active means well fitted curve in the direction sought with a large enough effect; inconclusive means small, poorly fitted or top-dose-only effect, or another doubt; inactive means no such curve, though single readings can be large; an effect the other way counts as inactive or inconclusive.

Screening CCOC(=O)Cn1c(=O)oc2cc(S(=O)(=O)N3CCN(C(=O)c4ccco4)CC3)ccc21 returned SW480 rereplic -6%, IL1B secr inh 10, TDP1 cell noCPT -4%, MCF10A rereplic 2%, Chronic BCR inh inconclusive and TDP1 cell CPT -7%.
Screening CN(C)c1ccccc1 returned IL1B secr inh 5, TDP1 cell noCPT 16% and TDP1 cell CPT 2%.
Fc1ccc(Oc2nc(-c3ccccn3)nc3ccccc23)cc1 was read as SW480 rereplic 63%, TDP1 cell noCPT 5.8µM*, MCF10A rereplic inconclusive, Chronic BCR inh inconclusive and TDP1 cell CPT 4.6µM*.
Cc1ccccc1N1CCN(S(=O)(=O)c2nnc(NC(=O)c3ccc(Cl)cc3)s2)CC1 was read as TDP1 cell noCPT inconclusive and TDP1 cell CPT -5%.
`CCn1c(O)c(/C=N/NC(=O)c2ccncc2)c(=O)n(CC)c1=S` gave SW480 rereplic 3%, IL1B secr inh -9, TDP1 cell noCPT -5%, MCF10A rereplic 20%, Chronic BCR inh inconclusive and TDP1 cell CPT -22%.
Screening O=C1CC(N2CCC(n3c(=O)[nH]c4ccccc43)CC2)C(=O)N1c1ccc(F)cc1 (configuration not stated) returned SW480 rereplic 0%, IL1B secr inh -15, TDP1 cell noCPT -29%, MCF10A rereplic 2%, Chronic BCR inh 3% and TDP1 cell CPT -13%.
For COc1ccc2cc1Oc1ccc(cc1)CC1c3cc(c(OC)cc3CCN1C)Oc1c(OC)c(OC)cc3c1C(C2)N(C)CC3 (configuration not stated) the results were TDP1 cell noCPT 3.7µM* and TDP1 cell CPT 3.7µM*.
Screening Nc1nc(O)c(-c2ccccc2)o1 returned SW480 rereplic -5% and MCF10A rereplic 1%.
COC(=O)C1=C(c2ccc(OCc3ccccc3)cc2)C[C@@H]2CC[C@H]1N2C(=O)NCc1ccc([N+](=O)[O-])cc1 was read as SW480 rereplic -3%, IL1B secr inh inconclusive, TDP1 cell noCPT 12µM*, MCF10A rereplic 11%, Chronic BCR inh 2% and TDP1 cell CPT 21µM*.
For CCN(CCCl)c1cc(CN(C)C)cc(NC(=O)c2ccc(C(=O)Nc3cc(CN(C)C)cc(N(CC)CCCl)c3)cc2)c1 the results were SW480 rereplic inconclusive, IL1B secr inh -94*, TDP1 cell noCPT 0.18µM*, MCF10A rereplic 14% and TDP1 cell CPT 0.18µM*.
COC(=O)c1ccc(NC2=C(Cl)C(=O)OC2OC(=O)c2ccccc2)cc1 (configuration not stated) was read as SW480 rereplic 4%, IL1B secr inh -11, TDP1 cell noCPT inconclusive, MCF10A rereplic inconclusive, Chronic BCR inh 4% and TDP1 cell CPT inconclusive.
Screening O=C(Cn1c(=O)oc2cc(S(=O)(=O)N3CCCCCC3)ccc21)NCc1ccccc1Cl returned TDP1 cell noCPT 7.3µM*, Chronic BCR inh 8% and TDP1 cell CPT 9.2µM*.
`Oc1ccc(Cl)cc1Sc1cc(Cl)ccc1O` gave SW480 rereplic inconclusive, IL1B secr inh -101*, TDP1 cell noCPT 18µM*, MCF10A rereplic inconclusive and TDP1 cell CPT 18µM*.
`COC(=O)C1=C(c2cccc(OC)c2OC)C[C@@H]2CC[C@H]1N2C(=O)NC1CCCCC1` gave SW480 rereplic -4%, IL1B secr inh 8, TDP1 cell noCPT inconclusive, MCF10A rereplic -2% and TDP1 cell CPT -23%.
c1cc2c3c(cccc3c1)CC2 was read as TDP1 cell noCPT -24% and TDP1 cell CPT -5%.
CN(C)C(=O)Oc1ccc(OC(=O)c2ccccc2)cc1 was read as SW480 rereplic 6%, IL1B secr inh -12, TDP1 cell noCPT -18%, MCF10A rereplic 11%, Chronic BCR inh 5% and TDP1 cell CPT -19%.
CC1=C(C)CC2(CC1)C(=O)NC(=O)NC2=O was read as SW480 rereplic -1%, IL1B secr inh 15, TDP1 cell noCPT 2%, MCF10A rereplic 0% and TDP1 cell CPT 0%.
`O=c1[nH]c(=O)n(CCc2ccccc2)c(O)c1C=NC1CC1` gave SW480 rereplic -7%, IL1B secr inh 12, TDP1 cell noCPT -7%, MCF10A rereplic 3%, Chronic BCR inh 5% and TDP1 cell CPT 2%.
For Cc1ccc(CN2C(=O)c3ccccc3Sc3ccc(C(=O)N4CCC5(CC4)OCCO5)cc32)cc1 the results were TDP1 cell noCPT 23µM*, Chronic BCR inh 0% and TDP1 cell CPT inconclusive.
CCC(=O)OC1CCC2C3CCC4CC(=O)C=CC4(C)C3CCC12C (configuration not stated) was read as SW480 rereplic inconclusive, IL1B secr inh -79*, TDP1 cell noCPT 21µM*, MCF10A rereplic inconclusive and TDP1 cell CPT -71%.
Screening CCN(CC)S(=O)(=O)c1cc(NC(=O)C(C)N2CC=C(c3ccccc3)CC2)ccc1C (configuration not stated) returned SW480 rereplic inconclusive, IL1B secr inh -58*, TDP1 cell noCPT 6.5µM*, MCF10A rereplic 8%, Chronic BCR inh 9% and TDP1 cell CPT 8.2µM*.
`COc1cc2c3cc1Oc1c(OC)c(OC)cc4c1C(Cc1cccc(c1)Oc1ccc(c(O)c1)CC3N(C)CC2)N(C)CC4` (configuration not stated) gave TDP1 cell noCPT 0% and TDP1 cell CPT 2%.
O=S(=O)(c1ccc(Cl)cc1)N1CN2CCN(C2)C1 was read as SW480 rereplic 0%, IL1B secr inh -18, TDP1 cell noCPT inconclusive, MCF10A rereplic -2%, Chronic BCR inh inconclusive and TDP1 cell CPT 23µM*.
